# Assay results from the supplement of paper PMC3342239.
# Where a name gives a salt, the structure may show the parent alone.
# System: Saccharomyces cerevisiae
# Test: fraction of cells in G1 phase (DNA content, flow cytometry); higher = more cells with unreplicated DNA (G1 delay)
# Details: temperature: 30 C; YPD; JTY2953 pdr5 snq2 (sensitized); drug added to: cultures diluted from stationary phase; 6-7 h
# How it was run: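 For the G1 fraction, the Dean-Jett-Fox G1 peak area was divided by the sum of the G1 and G2/M areas. S. cerevisiae in YPD at 30°C received library drugs and was fixed 6–7 h later for sensitized JTY2953 (diluted 1∶200 from overnight, final 20 µg/ml), 6 h later for dividing JTY2953, or 4.33 h later for BY4741. Fixed cells were stained with SYTOX Green and 10,000 events recorded by flow cytometry.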
row,SMILES,fraction of cells in G1 phase
1,O=C(NCCO[N+](=O)[O-])c1cccnc1 [Nicorandil] (94.7066 µM),0.516
2,CCOC(=O)[C@H](CCc1ccccc1)N[C@@H](C)C(=O)N1CCC[C@H]1C(=O)O [Enalapril] (53.127 µM),0.511
3,COc1ccc(C2CNC(=O)C2)cc1OC1CCCC1 (configuration not stated) [Rolipram] (72.6347 µM),0.497
4,Cc1cc(C(C)(C)C)c(O)c(C)c1CC1=NCCN1 [Oxymetazoline HCl] (76.8101 µM),0.511
5,CC(C)[C@H]1CC[C@H](C(=O)N[C@H](Cc2ccccc2)C(=O)O)CC1 [nateglinide] (63.0056 µM),0.489
6,CC(C)(C#N)c1cc(Cn2cncn2)cc(C(C)(C)C#N)c1 [Anastrozole] (68.1723 µM),0.518
7,CCN(CC)CCCC(C)Nc1c2ccc(Cl)cc2nc2ccc(OC)cc12 (configuration not stated) [Quinacrine 2HCl dihydrate] (50.004 µM),0.529
8,O=C1CC2(CCCC2)CC(=O)N1CCCCN1CCN(c2ncccn2)CC1 [Buspirone HCl] (51.8789 µM),0.499
9,COc1cc2ncnc(Nc3ccc(F)c(Cl)c3)c2cc1OCCCN1CCOCC1 [Gefitinib] (44.7514 µM),0.535
10,CN1CCc2cccc3c2[C@H]1Cc1ccc(O)c(O)c1-3 [Apomorphine r (-)] (74.8137 µM),0.483
11,CC(C)OC(=O)C(C)(C)Oc1ccc(C(=O)c2ccc(Cl)cc2)cc1 [Fenofibrate] (55.4261 µM),0.497
12,CC(=O)[C@@]1(O)CC[C@H]2[C@@H]3CCC4=CC(=O)CC[C@]4(C)[C@H]3CC[C@@]21C [17- hydroxyprogesterone] (60.5196 µM),0.515
